Among the data in PubChem BioAssay (NCI) are growth values, retold here.

About 83,000 compounds went through this panel and 20% of them were active in at least one assay; those are over-represented in the sample as a whole.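 Growth was measured after 48 h exposure to one concentration of compound in 96-well plates. Values under 10 count as active.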 Unmarked numbers belong to inactive results. The source made the active and inactive calls.

Some test systems named below: NCI-H23 lung; HOP-62 NSCLC; NCI-H460 lung; HOP-92 NSCLC; NCI-H522 lung; A549/ATCC NSCLC; 786-0 renal; COLO 205 colon; NCI-H322M lung.
Holding throughout (experiment): NCI-60 one-dose screen, 48 h (100 = growth as untreated, 0 = no growth, -100 = all killed)
Common to all, as to conditions: 10 µM

In the case of `Nc1nc(-c2ccccc2)cc(-c2cc3ccccc3nc2Cl)n1`, the growth is 89.3% in the test with NCI-H23 lung; 89.4% in the test on HOP-62 NSCLC; 81.5% in the test on NCI-H460 lung; 73.1% in the test with HOP-92 NSCLC; 89.4% in the test on NCI-H522 lung; 91% with A549/ATCC NSCLC. Moreover, the results for the growth in the test with 786-0 renal and in the test on COLO 205 colon were 89.7% and 110%, respectively.

With `CCOC(=O)N/C(=C1/OCCN1C)[P+](c1ccccc1)(c1ccccc1)c1ccccc1`, the growth is 85.8% in the test on NCI-H23 lung; 89.9% with NCI-H322M lung; 97.6% in the test on HOP-62 NSCLC; 86.7% in the test on NCI-H460 lung; 59.1% in the test on HOP-92 NSCLC; 54.2% with NCI-H522 lung. Besides, the growth is 89% in the test on A549/ATCC NSCLC, 101% in the test with 786-0 renal and 41.3% in the test on COLO 205 colon.

For `O=C(CSc1nnc(-c2c[nH]c3ccccc23)n1-c1ccccc1)Nc1ccc(C(=O)/C=C/c2ccc(Br)cc2)cc1`, the growth was 81.3% in the test on NCI-H23 lung; 89.4% in the test on HOP-62 NSCLC; 104% in the test with NCI-H460 lung; 89.4% with HOP-92 NSCLC; 76.3% with NCI-H522 lung; 89.6% with A549/ATCC NSCLC. In addition, the values for the growth in the test on 786-0 renal and in the test on COLO 205 colon were 94.8% and 108%, respectively.

On to `O=C1CCC(N2Cc3cc(NC(=O)COc4ccccc4)ccc3C2=O)C(=O)N1` (configuration not stated), for which the growth in the test on NCI-H23 lung was 101%; in the test on NCI-H322M lung, 80.3%; in the test with HOP-62 NSCLC, 65.7%; with NCI-H460 lung, 113%; in the test on HOP-92 NSCLC it was -0.508% (active); in the test on NCI-H522 lung, 91%. Also, the figures for the growth with A549/ATCC NSCLC, in the test with 786-0 renal and with COLO 205 colon were 85%, 71.8% and 74.6%, respectively.

For `Cc1ccc(F)cc1N/C=c1\s/c(=C(\C#N)C(=O)Nc2ccccc2)n(-c2ccccc2)c1=O`, the growth in the test with NCI-H23 lung is 58%; in the test with HOP-62 NSCLC it was 51.8%; with NCI-H460 lung, 71.7%; in the test with HOP-92 NSCLC, 27.6%; in the test on NCI-H522 lung, 74.7%; in the test on A549/ATCC NSCLC it was 37.7%. Moreover, the growth is 34.6% in the test on 786-0 renal and 99% in the test with COLO 205 colon.

As to `O=c1[nH]c2ccc(Cl)cc2cc1CSc1ccc(Nc2nccc(-c3ccc4ccccc4c3)n2)cc1`, the growth with NCI-H23 lung is 81.9%; with NCI-H322M lung, 95.5%; in the test with HOP-62 NSCLC it was 85.8%; in the test on NCI-H460 lung, 20.8%; in the test with HOP-92 NSCLC, 88.1%; in the test with NCI-H522 lung, 80.5%. The growth is 22.7% in the test with A549/ATCC NSCLC, 64.8% with 786-0 renal and 31.8% in the test with COLO 205 colon.

In the case of `O=c1cc(-c2ccccc2)oc2cc(OCCCCNCc3ccccc3)cc(O)c12`, the growth in the test with NCI-H23 lung is -73.7% (active); in the test on NCI-H322M lung, 57.5%; in the test with HOP-62 NSCLC, 61%; in the test on NCI-H460 lung it was -73.9% (active); in the test on HOP-92 NSCLC, 31.8%; with NCI-H522 lung it was 34.2%. Further, the growth in the test with A549/ATCC NSCLC was 49.3%; in the test with 786-0 renal, -68.2% (active); in the test with COLO 205 colon, -91.8% (active).

Consider `O=C(Nc1ccc(I)cc1F)c1cc(-c2ccc(F)cc2F)ccc1O`, for which the growth is -22% (active) in the test on NCI-H23 lung; 6.19% (active) in the test on NCI-H322M lung; -10.6% (active) with HOP-62 NSCLC; 2% (active) with NCI-H460 lung; -26.3% (active) in the test with HOP-92 NSCLC; -9.59% (active) with NCI-H522 lung. The growth in the test on A549/ATCC NSCLC was 9.86% (active); in the test with 786-0 renal, 16.7%; with COLO 205 colon it was -35.6% (active).

For the compound `O=C(CSc1nnc(-c2c[nH]c3ccccc23)n1-c1ccccc1)Nc1ccc(C(=O)/C=C/c2ccc(Cl)cc2)cc1`, the growth was 61.5% with NCI-H23 lung; 89% in the test with NCI-H322M lung; 85.8% in the test on HOP-62 NSCLC; 88.2% in the test on NCI-H460 lung; 87.3% in the test with HOP-92 NSCLC; 76.8% in the test with NCI-H522 lung. For the same compound, the growth is 79.3% in the test on A549/ATCC NSCLC, 93.6% in the test on 786-0 renal and 89.7% in the test on COLO 205 colon.

Turning to `CCCCCc1ccc(S(=O)(=O)Nc2cc(-c3csc(N(C)C(C)=O)n3)ccc2N2CCN(C)CC2)cc1`, the growth with NCI-H23 lung was 44.3%; in the test on NCI-H322M lung, 63.6%; in the test on HOP-62 NSCLC it was 54.2%; in the test on NCI-H460 lung, 23.6%; in the test with HOP-92 NSCLC, -12.9% (active); in the test on NCI-H522 lung it was 32.8%. Also, the results for the growth with A549/ATCC NSCLC, in the test on 786-0 renal and in the test with COLO 205 colon were 57.7%, 8.85% (active) and -65.6% (active), respectively.

In the case of `O=C(c1ccc([N+](=O)[O-])c([N+](=O)[O-])c1O)n1[nH]c(=O)c2ccccc2c1=O`, the growth in the test on NCI-H23 lung was 50.5%; in the test with NCI-H322M lung, 85.8%; in the test on HOP-62 NSCLC it was 75.5%; with NCI-H460 lung, 44.8%; in the test on HOP-92 NSCLC it was 78.6%; in the test with NCI-H522 lung, 54.8%. Moreover, the growth is 77.6% in the test on A549/ATCC NSCLC, 97.7% with 786-0 renal and 124% with COLO 205 colon.

As for `CCOc1ccc(/C=N/NC(=O)Cn2nc(Cc3ccc([N+](=O)[O-])cc3)c3onc(C)c3c2=O)cc1`, the growth is 28.8% with NCI-H23 lung; 29.4% with NCI-H322M lung; -17.3% (active) in the test with HOP-62 NSCLC; -9.53% (active) with NCI-H460 lung; -44.6% (active) in the test on HOP-92 NSCLC; 47.6% in the test on NCI-H522 lung. The growth in the test on 786-0 renal was -79.7% (active); in the test with COLO 205 colon, 53.7%.

Turning to `COc1ccc(-c2nc(S(=O)(=O)c3ccc(C)cc3)c(S(C)(=O)=O)o2)cc1`, the growth was -78.1% (active) in the test on NCI-H23 lung; 89.6% in the test on NCI-H322M lung; 84% in the test with HOP-62 NSCLC; 4.05% (active) with NCI-H460 lung; -75% (active) in the test on HOP-92 NSCLC; -96.6% (active) in the test on NCI-H522 lung. The results for the growth in the test on A549/ATCC NSCLC, in the test with 786-0 renal and with COLO 205 colon were 81.2%, -33.4% (active) and -88.7% (active), respectively.

On to `COc1ccc2[nH]c(O)c(N=NC(=O)COc3ccc(NC(=O)Nc4ccc(Cl)c(Cl)c4)cc3)c2c1`, for which the growth in the test with NCI-H23 lung is -80.4% (active); with NCI-H322M lung, 16.6%; in the test with HOP-62 NSCLC it was -36% (active); in the test with NCI-H460 lung, 15.5%; in the test with HOP-92 NSCLC, -47.4% (active); with NCI-H522 lung it was -90% (active). Moreover, the growth in the test on A549/ATCC NSCLC is -54.5% (active); with 786-0 renal it was -33.2% (active); in the test on COLO 205 colon it was -49.3% (active).
